From PubChem BioAssay (NCATS)
Records with an inconclusive call do not appear. A call without a number means that no potency is given here. Active and inactive are the calls of the source. The call rests on the fitted dose curve; in most records, active means well fitted inhibition curve with a large enough effect; inconclusive means small, poorly fitted or top-dose-only effect; inactive means flat fitted curve, though single readings scatter.

Experiments:
Assay in all cases: qHTS profiling for inhibitors of Plasmodium falciparum proliferation (AID 504749); further: nearly all actives have a fitted effect of over 60% in size
Details in all cases: P. falciparum in erythrocytes, SYBR Green DNA, 72 h; series mostly up to 28.7 µM
CP329 = system: CP329
Procedure, shortened: (§1)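 In a 72 h erythrocytic culture (37 C, humidified, 5% CO2) at 2.5% hematocrit and 0.3% starting parasitemia, compounds were tested; SYBR Green I in detergent lysis buffer stained parasite DNA overnight.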

CP335 = system: CP335
Procedure, shortened: as §1

DFO2036 = system: DFO2036
Procedure, shortened: as §1

DIV17 = system: DIV17
Procedure, shortened: as §1

DIV30 = system: DIV30
Procedure, shortened: as §1

Dd2 = system: Dd2
Procedure, shortened: as §1

ECU = system: ECU
Procedure, shortened: as §1

FAB9 = system: FAB9
Procedure, shortened: as §1

GB4 = system: GB4
Procedure, shortened: as §1

DIV14 = system: DIV14
Procedure, shortened: as §1
Potency means the concentration at half of the fitted maximal effect.

SMILES	Potency (CP329)	Potency (CP335)	Potency (DFO2036)	Potency (DIV17)	Potency (DIV30)	Potency (Dd2)	Potency (ECU)	Potency (FAB9)	Potency (GB4)	Potency (DIV14)
COc1ccc(C2C(=O)c3ccccc3C2=O)cc1	inactive	inactive	inactive	inactive	inactive	inactive	inactive	inactive	inactive	–
Nc1ccc(C(=O)Nc2ccccc2N)cc1	inactive	inactive	inactive	inactive	–	inactive	inactive	inactive	inactive	inactive
CCN(CC)C(=O)N1CCN(C)CC1	inactive	inactive	inactive	inactive	inactive	inactive	inactive	inactive	inactive	inactive
CCCCC1=NC2(CCCC2)C(=O)N1Cc1ccc(-c2ccccc2-c2nn[nH]n2)cc1	inactive	inactive	inactive	inactive	inactive	inactive	inactive	inactive	–	–
CCCCOc1cc(C(=O)NCCN(CC)CC)c2ccccc2n1	inactive	inactive	inactive	inactive	inactive	inactive	inactive	inactive	–	–
CC(O)(P(=O)(O)O)P(=O)(O)O	inactive	inactive	inactive	–	inactive	inactive	inactive	inactive	–	–
CCOC(=O)COc1ccc2c(C)c(CCN(CC)CC)c(=O)oc2c1Cl	inactive	inactive	inactive	inactive	inactive	inactive	–	inactive	inactive	inactive
C[C@H]1C[C@H]2[C@@H]3CCC4=CC(=O)C=C[C@]4(C)[C@@]3(Cl)[C@@H](O)C[C@]2(C)[C@@]1(O)C(=O)CO	inactive	inactive	inactive	inactive	–	inactive	inactive	inactive	inactive	inactive
COC1=CC(=O)C[C@@H](C)[C@]12Oc1c(Cl)c(OC)cc(OC)c1C2=O	inactive	inactive	inactive	inactive	inactive	inactive	inactive	inactive	inactive	–
CC(=O)Oc1ccc(C(=C2CCCCC2)c2ccc(OC(C)=O)cc2)cc1	inactive	inactive	inactive	inactive	inactive	inactive	inactive	inactive	inactive	inactive
Cc1ncc(CSSCc2cnc(C)c(O)c2CO)c(CO)c1O	inactive	inactive	inactive	inactive	inactive	inactive	inactive	inactive	inactive	inactive
CCC(C(=O)OCCN(CC)CC)c1ccccc1 (stereo not given)	inactive	inactive	inactive	inactive	inactive	–	inactive	inactive	–	inactive
Cc1cc(O)c(C(C)C)cc1Cl	inactive	inactive	inactive	–	inactive	inactive	inactive	inactive	–	inactive
CN1CCC[C@@H]1c1cccnc1	inactive	inactive	inactive	inactive	inactive	inactive	inactive	inactive	inactive	–
COc1cc2c(cc1OC)C(=O)C(CC1CCN(Cc3ccccc3)CC1)C2 (stereo not given)	inactive	inactive	inactive	–	inactive	8.91 µM (active)	inactive	inactive	–	10.7 µM (active)
COc1cc(NS(C)(=O)=O)ccc1Nc1c2ccccc2nc2ccccc12	4.78 µM (active)	4.26 µM (active)	2.82 µM (active)	1.51 µM (active)	4.26 µM (active)	–	3.16 µM (active)	3.98 µM (active)	–	1.9 µM (active)
CC[N+](CC)(CCNC(=O)C(=O)NCC[N+](CC)(CC)Cc1ccccc1Cl)Cc1ccccc1Cl	2.39 µM (active)	2.69 µM (active)	1.78 µM (active)	4.78 µM (active)	6.01 µM (active)	2.51 µM (active)	–	1.12 µM (active)	2.39 µM (active)	4.26 µM (active)
O=C(CCN1CCC(c2ccccc2)C1)c1ccc2c(c1)OCCO2 (stereo not given)	inactive	inactive	inactive	–	inactive	inactive	inactive	inactive	–	–
C[C@@H]1C(=O)NC2=Nc3cccc(Cl)c3CN21	inactive	inactive	inactive	inactive	inactive	inactive	inactive	inactive	–	–
CN1C2CCC1CC(OC(=O)c1c[nH]c3ccccc13)C2 (stereo not given)	inactive	inactive	inactive	inactive	inactive	inactive	inactive	inactive	inactive	–
O=C1OC(c2ccc(O)cc2)(c2ccc(O)cc2)c2ccccc21	inactive	inactive	inactive	inactive	–	inactive	–	inactive	inactive	inactive
O=C(OCCOCCO)c1ccccc1Nc1cccc(C(F)(F)F)c1	inactive	inactive	inactive	inactive	inactive	inactive	inactive	inactive	inactive	inactive
CCN1CCC[C@H]1CNC(=O)c1c(OC)ccc(Br)c1OC	inactive	inactive	inactive	–	inactive	12.6 µM (active)	inactive	inactive	–	–

SMILES	Potency (CP329)	Potency (CP335)	Potency (DFO2036)	Potency (DIV17)	Potency (DIV30)	Potency (Dd2)	Potency (ECU)	Potency (FAB9)	Potency (GB4)	Potency (DIV14)
O=C(Nc1ccc(Oc2ccc(Cl)cc2)c(Cl)c1)c1cc(I)cc(I)c1O	inactive	inactive	inactive	inactive	inactive	inactive	–	inactive	inactive	inactive
O=C1c2ccccc2C(=O)C1c1ccccc1	inactive	inactive	inactive	inactive	inactive	inactive	inactive	inactive	inactive	inactive
COc1cccc(CCc2ccccc2OCC(CN(C)C)OC(=O)CCC(=O)O)c1 (stereo not given)	12 µM (active)	3.79 µM (active)	11.2 µM (active)	2.39 µM (active)	6.75 µM (active)	1.41 µM (active)	4.47 µM (active)	–	2.13 µM (active)	2.13 µM (active)
Nc1cc(Cl)c(NC2=NCCN2)c(Cl)c1	inactive	inactive	inactive	inactive	inactive	inactive	inactive	inactive	inactive	–
O=C1CCC(c2ccc(-n3ccnc3)cc2)=NN1	inactive	inactive	inactive	inactive	inactive	inactive	inactive	inactive	inactive	inactive
C[C@@H]1C[C@H]2[C@@H]3CCC4=CC(=O)C=C[C@]4(C)[C@@]3(F)[C@@H](O)C[C@]2(C)[C@H]1C(=O)CO	inactive	inactive	inactive	–	–	inactive	inactive	inactive	–	13.5 µM (active)
CCOc1ccc2nc3cc(N)ccc3c(N)c2c1	15.1 µM (active)	6.01 µM (active)	5.62 µM (active)	15.1 µM (active)	–	2.51 µM (active)	8.91 µM (active)	7.94 µM (active)	–	7.57 µM (active)
CCCCCCCCCCOCC(O)CN (stereo not given)	inactive	–	inactive	–	–	12.6 µM (active)	–	inactive	9.53 µM (active)	10.7 µM (active)
CCN(CCCc1ccccc1)CCCc1ccccc1	inactive	–	inactive	–	–	3.16 µM (active)	inactive	inactive	–	–
CC(=O)N/N=C/c1ccc([N+](=O)[O-])o1	inactive	inactive	–	–	inactive	12.6 µM (active)	–	–	–	inactive
Oc1ccc(Cl)c2cccnc12	inactive	–	inactive	inactive	inactive	–	inactive	inactive	–	inactive
CCCOC(C(=O)OC1CCN(C)CC1)(c1ccccc1)c1ccccc1	inactive	–	inactive	7.57 µM (active)	–	12.6 µM (active)	10 µM (active)	inactive	–	7.57 µM (active)
Cc1cccc(C)c1NC(=O)CN1CCN(CCCC(c2ccc(F)cc2)c2ccc(F)cc2)CC1	inactive	–	inactive	–	–	–	–	inactive	–	–
N[C@H](Cc1c[nH]c2ccccc12)C(=O)O	inactive	–	inactive	inactive	inactive	–	inactive	inactive	inactive	inactive
CCCCCCCCCCCCCCNCCO	inactive	inactive	17.8 µM (active)	–	inactive	10 µM (active)	–	inactive	–	–
CCN(CC)CCNC(=O)COc1ccc(Cl)cc1	inactive	inactive	–	–	inactive	12.6 µM (active)	–	inactive	–	–
CN(C)CC/C=C1\c2ccccc2Sc2ccc(Cl)cc21	inactive	–	–	3.38 µM (active)	–	8.91 µM (active)	–	8.91 µM (active)	–	7.57 µM (active)
Oc1c(I)cc(Cl)c2cccnc12	inactive	inactive	–	inactive	inactive	inactive	inactive	inactive	–	–
CN(C(=O)CN(CCO)CC(=O)N(C)C(C)(C)Cc1ccccc1)C(C)(C)Cc1ccccc1	inactive	–	inactive	–	inactive	inactive	inactive	inactive	–	–
CCCCN1CCCC1C(=O)Nc1c(C)cc(C)cc1C (stereo not given)	inactive	–	inactive	inactive	inactive	–	inactive	inactive	inactive	inactive
NC(=O)C(=O)N/N=C/c1ccc([N+](=O)[O-])o1	15.1 µM (active)	inactive	inactive	–	–	inactive	inactive	inactive	–	–
CN(C)/N=N/c1nc[nH]c1C(N)=O	inactive	–	inactive	inactive	inactive	inactive	inactive	inactive	inactive	inactive
CCN1CCN(c2cc3c(cc2F)c(=O)c(C(=O)O)cn3C2CC2)CC1	inactive	–	inactive	inactive	inactive	inactive	inactive	–	inactive	inactive
